Laboratory results: PubChem BioAssay (NCI)
About 79,000 compounds went through this panel and 15% of them were active in at least one assay; those are over-represented in the sample as a whole. A number with no mark means an inactive call. Calls of active or inactive are those of the source. No stated cut-off is given here; in the data, active means growth inhibition above about 70%; inactive means the rest.

How the values were obtained:
[1] = NCI Yeast Anticancer Drug Screen. Data for the rad52 strain (AID 147);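 further: 0% = growth of vehicle-treated control cultures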; details: S. cerevisiae rad52 mutant growth inhibition, stronger effect = higher value
Summary of the method: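 Here a repair-compromised yeast strain receives each compound; its growth is then quantified and normalised to vehicle-only controls.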

[2] = NCI Yeast Anticancer Drug Screen. Data for the rad50EPP+ strain (AID 151);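 further: 0% = growth of vehicle-treated control cultures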; details: S. cerevisiae rad50 mutant strain, stronger effect = higher value
Summary of the method: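 Read-out is yeast growth inhibition relative to vehicle; cells used were the rad50EPP+ strain.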

[3] = NCI Yeast Anticancer Drug Screen. Data for the mgt1 strain (AID 153); details: S. cerevisiae mgt1 mutant growth inhibition, stronger effect = higher value
Summary of the method: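 Measured: inhibition of mgt1 yeast growth by compound, normalized to vehicle-treated cultures.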

[4] = NCI Yeast Anticancer Drug Screen. Data for the rad50 strain (AID 155);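 further: 0% = growth of vehicle-only cultures of the same strain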; details: S. cerevisiae rad50 strain growth inhibition, stronger effect = higher value
Summary of the method: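 Compounds were tested on a yeast strain with an engineered DNA damage repair alteration; the reported value is growth inhibition normalised to vehicle treatment.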

[5] = NCI Yeast Anticancer Drug Screen. Data for the mec2-1 strain (AID 157); details: S. cerevisiae mec2-1 strain, stronger effect = higher value
Summary of the method: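 Using mec2-1 yeast: add compound, measure growth, express inhibition versus vehicle-treated cultures.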

[6] = NCI Yeast Anticancer Drug Screen. Data for the rad14 strain (AID 159);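 further: 0% = growth of vehicle-treated control cultures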; details: S. cerevisiae rad14 strain growth inhibition, stronger effect = higher value
Summary of the method: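 Compound-treated yeast with a defined DNA-repair lesion; growth inhibition normalised to vehicle-treated cultures.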

[7] = NCI Yeast Anticancer Drug Screen. Data for the sgs1 mgt1 strain (AID 161);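 further: 0% = growth of cultures given vehicle only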; details: S. cerevisiae sgs1 mgt1 strain, stronger effect = higher value
Summary of the method: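 Yeast cells carrying a defined DNA-repair defect were exposed to test compounds. Growth inhibition was measured relative to vehicle-treated controls.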

[8] = NCI Yeast Anticancer Drug Screen. Data for the CLN2oe strain (AID 163);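 further: 0% = growth of vehicle-only control cultures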; details: S. cerevisiae CLN2oe strain, stronger effect = higher value
Summary of the method: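 Whole-cell yeast growth assay. A strain engineered for altered cell-cycle control received compound, and inhibition relative to vehicle-treated cultures was recorded.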

[9] = NCI Yeast Anticancer Drug Screen. Data for the cln2 rad14 strain (AID 165);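 further: 0% = growth equal to vehicle treated cultures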; details: S. cerevisiae cln2 rad14 strain, stronger effect = higher value
Summary of the method: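 Yeast strain cln2 rad14, bearing defects in cell cycle control and DNA repair, serves as the test system; values reflect growth inhibition compared with vehicle.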

[10] = NCI Yeast Anticancer Drug Screen. Data for the bub3 strain (AID 167); details: S. cerevisiae bub3 mutant strain, stronger effect = higher value
Summary of the method: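 Growth of a checkpoint-deficient yeast mutant is measured after compound exposure. Values represent inhibition relative to vehicle.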

[11] = NCI Yeast Anticancer Drug Screen. Data for the wt2 strain (AID 169);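 further: 0% = growth of vehicle-treated yeast cultures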; details: S. cerevisiae wt2 strain growth inhibition, stronger effect = higher value
Summary of the method: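 Treated yeast vs. vehicle-treated yeast: growth inhibition determined.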

[12] = NCI Yeast Anticancer Drug Screen. Data for the mlh1 strain (AID 171);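 further: 0% = growth of vehicle-treated control cultures of the same strain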; details: S. cerevisiae mlh1 strain growth inhibition, stronger effect = higher value
Summary of the method: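 A yeast strain with a defined genetic lesion serves as the test organism. Cultures receive compound or vehicle, and growth is measured.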

[13] = NCI Yeast Anticancer Drug Screen. Data for the sgs1 strain (AID 173);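 further: 0% = growth of vehicle-only control cultures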; details: S. cerevisiae sgs1 mutant, stronger effect = higher value
Summary of the method: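 A genetically defined yeast mutant is incubated with the test compound, and its growth is compared to that of the same strain given vehicle.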

[14] = NCI Yeast Anticancer Drug Screen. Data for the mlh1 rad18 strain (AID 175); details: S. cerevisiae mlh1 rad18 strain growth inhibition, stronger effect = higher value
Summary of the method: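 Steps: expose repair-defective yeast to compound; measure growth; express inhibition against vehicle-treated controls.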

[15] = NCI Yeast Anticancer Drug Screen. Data for the rad18 strain (AID 177); details: S. cerevisiae rad18 mutant growth inhibition, stronger effect = higher value
Summary of the method: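 Measured value is growth inhibition of a yeast strain bearing a DNA repair alteration, referenced to vehicle-treated cells.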

[16] = at 5.0 µM (retest, dose inferred, filed as 0.5)
[17] = at 50.0 µM (retest, dose inferred, filed as 5.0)

**Q.** Which results are given for `O=c1ssc2ncccc12`?
**A.** growth inhibition ([1]; at 1.2 µM): 3%; growth inhibition ([1]; at 3.7 µM): 15%; growth inhibition ([1]; at 11.0 µM): 71% (active); growth inhibition ([1]; at 33.0 µM): 95% (active); growth inhibition ([1]; at 100.0 µM): 99% (active); growth inhibition ([2]; at 1.2 µM): -5%; growth inhibition ([2]; at 3.7 µM): 6%; growth inhibition ([2]; at 11.0 µM): 45%; growth inhibition ([2]; at 33.0 µM): 86% (active); growth inhibition ([2]; at 100.0 µM): 97% (active); growth inhibition ([3]; at 1.2 µM): -1%; growth inhibition ([3]; at 3.7 µM): 10%; growth inhibition ([3]; at 11.0 µM): 41%; growth inhibition ([3]; at 33.0 µM): 84% (active); growth inhibition ([3]; at 100.0 µM): 99% (active); growth inhibition ([4]; at 1.2 µM): 15%; growth inhibition ([4]; at 3.7 µM): 49%; growth inhibition [4, 16]: 24%; growth inhibition ([4]; at 11.0 µM): 82% (active); growth inhibition ([4]; at 33.0 µM): 97% (active); growth inhibition [4, 17]: 99% (active); growth inhibition ([4]; at 50.0 µM): 97.1% (active); growth inhibition ([4]; at 100.0 µM): 99% (active); growth inhibition ([5]; at 1.2 µM): 3%; growth inhibition ([5]; at 3.7 µM): 6%; growth inhibition [5, 16]: 14%; growth inhibition ([5]; at 11.0 µM): 29%; growth inhibition ([5]; at 33.0 µM): 83% (active); growth inhibition [5, 17]: 96% (active); growth inhibition ([5]; at 50.0 µM): 91.2% (active); growth inhibition ([5]; at 100.0 µM): 97% (active); growth inhibition ([6]; at 1.2 µM): 7%; growth inhibition ([6]; at 3.7 µM): 14%; growth inhibition ([6]; at 11.0 µM): 49%; growth inhibition ([6]; at 33.0 µM): 97% (active); growth inhibition ([6]; at 100.0 µM): 99% (active); growth inhibition [7, 16]: 31%; growth inhibition [7, 17]: 96% (active); growth inhibition ([7]; at 50.0 µM): 93.2% (active); growth inhibition ([8]; at 1.2 µM): -7%; growth inhibition ([8]; at 3.7 µM): 6%; growth inhibition ([8]; at 11.0 µM): 45%; growth inhibition ([8]; at 33.0 µM): 85% (active); growth inhibition ([8]; at 100.0 µM): 97% (active); growth inhibition [9, 16]: 21%; growth inhibition [9, 17]: 90% (active); growth inhibition ([9]; at 50.0 µM): 49.6%; growth inhibition ([10]; at 1.2 µM): 2%; growth inhibition ([10]; at 3.7 µM): 4%; growth inhibition [10, 16]: 23%; growth inhibition ([10]; at 11.0 µM): 36%; growth inhibition ([10]; at 33.0 µM): 87% (active); growth inhibition [10, 17]: 97% (active); growth inhibition ([10]; at 50.0 µM): 93.2% (active); growth inhibition ([10]; at 100.0 µM): 98% (active); growth inhibition ([11]; at 1.2 µM): -6%; growth inhibition ([11]; at 3.7 µM): -4%; growth inhibition ([11]; at 11.0 µM): 15%; growth inhibition ([11]; at 33.0 µM): 57%; growth inhibition ([11]; at 100.0 µM): 98% (active); growth inhibition ([12]; at 1.2 µM): 9%; growth inhibition ([12]; at 3.7 µM): 20%; growth inhibition ([12]; at 11.0 µM): 56%; growth inhibition ([12]; at 33.0 µM): 95% (active); growth inhibition ([12]; at 100.0 µM): 99% (active); growth inhibition ([13]; at 1.2 µM): 4%; growth inhibition ([13]; at 3.7 µM): 12%; growth inhibition ([13]; at 11.0 µM): 72% (active); growth inhibition ([13]; at 33.0 µM): 96% (active); growth inhibition ([13]; at 100.0 µM): 99% (active); growth inhibition [14, 16]: 56%; growth inhibition [14, 17]: 98% (active); growth inhibition ([14]; at 50.0 µM): 96.7% (active); growth inhibition ([15]; at 1.2 µM): 7%; growth inhibition ([15]; at 3.7 µM): 27%; growth inhibition ([15]; at 11.0 µM): 74% (active); growth inhibition ([15]; at 33.0 µM): 97% (active); growth inhibition ([15]; at 100.0 µM): 99% (active)
